Experimental data as given in PubChem BioAssay (NCI).
About 83,000 compounds went through this panel and 20% of them were active in at least one assay; those are over-represented in the sample as a whole.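 48-hour exposure, single concentration, 96-well plates; percent growth endpoint where 0 means no net growth. Active: below 10.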 A number with no mark means an inactive call. Activity calls are given as the source filed them.

Test system: HL-60(TB) leukemia
Test: NCI-60 one-dose screen, 48 h (100 = growth as untreated, 0 = no growth, -100 = all killed)
Details: 10 µM unless noted

Row | SMILES | growth
1 | CC[C@]12C=CCN3CC[C@@]4(c5ccc(OC)cc5N(C)[C@H]4[C@@](O)(C(=O)OC)[C@@H]1OC(=O)CCC(=O)N[C@@H](Cc1c[nH]c4ccccc14)C(=O)OC)[C@@H]32 | -5.33% (active)
2 | Oc1ccccc1/C=N\Nc1ccccc1 | 16.5%
3 | COc1cc(Br)c(-c2nc(-c3ccccc3)c(-c3ccccc3)n2Cc2ccccc2)cc1OC | 18.6%
4 | C=CCSSC1N=CNc2nc[nH]c21 (stereo not given) | 32%
5 | COc1ccc(NC(=O)n2nc(/C=C\c3ccc(O)c(OC)c3)cc2/C=C\c2ccc(O)c(OC)c2)cc1 | 5.32% (active)
6 | COc1cc(C(=O)Nc2cc(O)c(C/C=C(\C)CCC=C(C)C)c(O)c2)cc2c1O[C@]1(C)CC[C@@H](O)C(C)(C)[C@H]1C2 | -3.87% (active)
7 | Cc1ccc(NC2CC(=O)N(c3c(C)cc(C)cc3C)C2=O)c(C)c1 (stereo not given) | 102%
8 | O=S(=O)(Nc1ccc(Cl)c(F)c1)c1ccc(-c2cnc(C3CC3)o2)cc1 | 0.942% (active)
9 | O=C(/C=C/c1ccc(Cl)nc1)c1ccc(Cl)cc1Cl | 67.4%
10 | COc1cc2c3c(n(C4CCN(C)CC4)c(=O)c2cc1OC)-c1cc2c(cc1C3=O)OCO2 | 95%
11 | CCCCC(=O)OC1CCCCC1C (stereo not given) | 117%
12 | Nc1ccc2ccccc2c1-c1c(N)ccc2ccccc12 | 2.94% (active)
13 | COc1c2ccccc2c(OC)c2[nH]c(=O)ccc12 | 71.5%
14 | CCOc1ccccc1C(=O)OCC(=O)Nc1cccc(S(=O)(=O)N(C)C)c1 | 86.2%
15 | CN(C)c1ccc(-c2c(C#N)c(N)n3nc(N)c(C#N)c3c2C#N)cc1 | 95.7%
16 | CCc1c(Nc2ccc(C)cc2)[nH]c(N)nc1=S | 99.8%
17 | CC(C)C1=NOC(=O)C1=Cc1cn(-c2cccnc2)nc1-c1ccccc1 | -0.56% (active)
18 | COc1cc(-c2cc3cc(O)ccc3oc2=O)cc(OC)c1OC | 85%
19 | CCN(CC)CCCC(C)N/C(c1cccc(OC)c1)=c1\c(=O)[nH]n(-c2c3ccccc3nc3ccccc23)c(=O)\c1=C(/NC(C)CCCN(CC)CC)c1cccc(OC)c1 (stereo not given) | -43.5% (active)
20 | N#C/C(=C1C=C/C(=N/O)C(Cl)=C/1)c1ccc(Cl)cc1 | 61.1%

Row | SMILES | growth
21 | COc1cccc(/C=N/NC(=O)c2ccccc2Nc2ccnc(C(F)(F)F)c2)c1O | 34.8%
22 | CCCCn1c(NC(C)=O)c(S(=O)(=O)c2ccccc2)c2nc3ccccc3nc21 | 88.5%
23 | COc1cccc(-c2ccc3c(c2)NC(=O)/C3=C\c2ccc[nH]2)c1 | -1.26% (active)
24 | CSc1nc(N)c2c(n1)NC(c1ccccc1)C1CCc3ccccc3C1=N2 (stereo not given) | 26.4%
25 | N#Cc1c[nH]n2ccnc12 | 123%
26 | COc1cc(C2C(C#N)=C(N)Oc3cc4c(cc32)OCO4)cc2c1OCO2 (stereo not given) | -43% (active)
27 | O=C(NC1CCCCC1)c1ccc(Nc2ncnc3c2cnn3-c2ccccc2)cc1 | 106%
28 | OC(c1cc2cc(Br)ccc2c2cc(Br)ccc12)C1CCCCN1 (stereo not given) | -61.8% (active)
29 | CCCCn1c(-c2ccc(C(=O)O/N=C(\N)c3ccc4ccccc4c3)cc2)nc(-c2ccccc2)c1-c1ccccc1 | 23.8%
30 | COc1ccc(OCC(CO)N2CCN(c3ccccc3)CC2)cc1 (stereo not given) | 123%
31 | O=C1OC2C(I)C3CC2C1C3c1ccccc1 (stereo not given) | 85.7%
32 | CCCCCCCCCCCCCCCCCCOc1ccccc1CC(=O)OCC[N+]1(C)CCCCC1 | -5.08% (active)
33 | CN1C(=O)C(C2=NNC(c3ccccc3C(=O)O)C2)C(=O)N(C)C1=O (stereo not given) | 95.5%
34 | O=[N+]([O-])c1cnc(N2CCN(CC3CC3)CC2)nc1N1CCN(CC2CC2)CC1 | 99.2%
35 | COc1ccc(-c2ccc(-c3ccc(C(=N)N)o3)o2)cc1 | -46.2% (active)
36 | N#Cc1nnn(-c2ccc(S(N)(=O)=O)cc2)c1NC(=O)CCl | 77.5%
37 | COc1cc2cc(Oc3ccc(NC(=O)Nc4ccccc4)cc3)c(C)nc2cc1OCCN1CCCCC1 | -46.8% (active)
38 | CC(=O)c1c(C)nc2ccccc2c1/C=C/c1ccc(F)cc1 | 95.6%
39 | COc1cccc(C2C(C#N)=C(N)Oc3c2ccc2ccccc32)c1 (stereo not given) | -30.3% (active)
40 | CCOC(=O)[C@H](CSSc1ncnc2cc[nH]c12)NC(=O)[C@@H](C)c1ccc2cc(OC)ccc2c1 | 7.65% (active)
